Assay outcomes as filed in PubChem.
Compounds with a hit are over-represented: about 6% of the library has one in this group of screens.
D3 ag = D3 dopamine receptor (human) agonism; max activation, %; 410,000 compounds, 0.58% hits; P35462; D3R DiscoveRx beta-arrestin cells, luminescence, 90 min; in the data active = max activation above about 30%
Target sequence (P35462 whole entry, looked up): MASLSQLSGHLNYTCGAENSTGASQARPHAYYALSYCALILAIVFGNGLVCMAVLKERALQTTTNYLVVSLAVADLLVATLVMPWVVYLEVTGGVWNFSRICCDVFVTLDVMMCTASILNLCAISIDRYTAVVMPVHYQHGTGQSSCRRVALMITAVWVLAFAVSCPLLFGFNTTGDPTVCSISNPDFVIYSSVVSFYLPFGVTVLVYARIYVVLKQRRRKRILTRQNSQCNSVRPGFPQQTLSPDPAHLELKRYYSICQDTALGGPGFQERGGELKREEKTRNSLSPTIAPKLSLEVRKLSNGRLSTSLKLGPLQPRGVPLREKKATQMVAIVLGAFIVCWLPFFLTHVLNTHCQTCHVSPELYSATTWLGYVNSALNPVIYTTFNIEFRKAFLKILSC
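Agonist-mode cell screen: cells plated at 1500/well and incubated overnight at 37 °C, then exposed to library compounds for 90 min at 37 °C. Detection reagent was added for 30–60 min at room temperature, and luminescence was read.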
D1 PAM = human D1 dopamine receptor positive modulation; potentiation, % at 10 µM; AID 504651; 360,000 compounds, 0.036% hits; P21728; HEK293 TREx D1 cells, calcium flux, dopamine EC20 potentiation; in the data active = potentiation above about 30%
D1 ag = human D1 receptor agonism. 360,000 compounds, 1% hits. activation, % at 2 µM. HEK293 T-REx D1 cells, calcium flux, agonist mode. AID 504660. P21728; in the data active = activation above about 30%
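Agonism was scored from calcium flux recorded over 180 s (1 read/s) after pintool compound addition, following a 10-cycle baseline. Cells were inducible force-coupled HEK293 TREx D1, plated overnight at 30 C and loaded with no-wash calcium dye.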
D1 antagonist = human D1 dopamine receptor antagonism; HEK293 TREx D1 cells, calcium flux, dopamine EC80; stronger effect = lower value; AID 504652; activity change, negative = inhibition, % at 10 µM; 360,000 compounds, 3.2% hits; P21728; in the data active = activity change below about -30%
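Tetracycline-induced HEK293 Trex D1 cells, force-coupled to calcium, dye-loaded; compounds added and read 180 s, then EC80 dopamine added and calcium flux tracked kinetically another 180 s.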
D3 antag = antagonists of human D3 dopamine receptor | P35462 | D3R cells, DiscoveRx beta-arrestin luminescence, antagonist mode; stronger effect = lower value | max response, negative = inhibition, % | 360,000 compounds, 2.5% hits | AID 652054; in the data active = max response below about -50%; inconclusive = no clear call, values can overlap the other calls
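Cells plated overnight at 1500 cells/well, then exposed to library compounds with dopamine controls for 90 minutes at 37 degrees C. DiscoveRx reagent added for 30–60 minutes at room temperature; luminescence read, quantitative HTS format.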
Large screens that a line does not name were inactive; ! = not active in a repeat.

CC(=O)c1ccc(NC(=O)C(C)Nc2ccc(Cl)cc2)cc1 (stereo not drawn)	D3 antag -56
O=C(Nc1cccc([N+](=O)[O-])c1)c1ccc2ccccc2c1O	D1 antagonist -33, D3 antag inconclusive
O=C(CN1CCCCC1)Nc1cccc([N+](=O)[O-])c1	D3 antag -62
CCOc1ccc(NC(=O)CSc2nc(-c3cccc(Cl)c3)nc3c2Cc2c(CO)cnc(C)c2O3)cc1	none (no result: D3 antag)
COc1ccc(CCNC(=O)C2CCC(C(C)(C)C)CC2)cc1OC (stereo not drawn)	D1 antagonist -63
COc1ccc(-n2nc3c(N4CCC(C(=O)NCc5ccccc5C)CC4)nnc(C)c3c2C)cc1	D1 ag 76!
Cc1ccc(NC(=O)CCCNC(=O)c2ccc(Cl)cc2)c(O)c1	D1 antagonist -32
CCN(CC)CCN(C(=O)c1ccc2c(c1)CCCC2)c1nc2ccc(C)cc2s1	D3 antag -51.0
Cc1nn(CC(=O)Nc2ccncc2)c(C)c1[N+](=O)[O-]	D3 antag inconclusive
O=C(O)CCCCCNC(=O)CCn1cnc2ccccc2c1=O	D1 antagonist -51
COCCNC(=O)c1ccc2c(c1)N(Cc1ccc(C(F)(F)F)cc1)C(=O)c1ccccc1S2	none (no result: D3 antag)
O=C1c2ccccc2C(=O)c2c(O)c(O)cc(O)c21	D3 antag -66.9 (no result: D1 PAM, D1 ag, D1 antagonist)
O=[N+]([O-])c1ccc(N2CCN(Cc3ccc([N+](=O)[O-])o3)CC2)cc1	D1 antagonist -33.0
COc1ccc(CN2CCC(CO)(CCOc3ccccc3)CC2)c(OC)c1C	D1 ag 66, D1 antagonist -31
COc1ccc2c(c1)CCCN2C(N)=Nc1ccc(Cl)cc1	D1 ag 49, D1 antagonist -44
CC1CC(C)CN(C(C(=O)NC2CCCCC2)c2cc3ccccc3o2)C1 (stereo not drawn)	none (no result: D1 PAM, D1 ag, D1 antagonist)
O=[N+]([O-])c1cccc(S(=O)(=O)c2ccc(NCCO)c([N+](=O)[O-])c2)c1	D1 antagonist -43.5
O=[N+]([O-])c1ccc(-c2ccc(/C=N/Nc3nc(NCc4ccccc4)nc(N4CCOCC4)n3)o2)cc1	D1 ag 74
O=C(Nc1ccc(Cl)cc1)Nc1ccc(S(=O)(=O)Nc2ncccn2)cc1	D1 antagonist -60, D3 antag inconclusive
CC1=Nc2ccccc2/C1=C/c1c(C)[nH]c2ccccc12	none (no result: D1 PAM, D1 ag, D1 antagonist)
CCc1ccccc1NC(=O)Cn1c2ncccc2c(=O)n1-c1ccccc1	D1 antagonist -45 (no result: D3 antag)
O=C(NC(c1ccc(-c2ccccc2)cc1)c1cnccn1)C1CCN(Cc2ccc3c(c2)OCO3)CC1 (stereo not drawn)	D3 antag -66 (no result: D1 PAM, D1 ag, D1 antagonist)
COc1ccnc(N2CCN(c3ccc(Cl)cc3)CC2)c1C#N	D1 antagonist -31
Cn1c(SCC(=O)Nc2ccc(F)cc2)nc2c([nH]c3ccccc32)c1=O	none
Cc1cccc(NC(=O)CSc2nc(-c3ccccc3)c(C#N)c(=O)[nH]2)c1C	D3 antag -63
CCn1ccc(C(=O)Nc2c(C)nn(Cc3c(F)c(F)c(F)c(F)c3F)c2C)n1	none
NC(=O)c1ccc(NCCc2cccs2)cc1	D3 antag -50 (no result: D1 PAM, D1 ag, D1 antagonist)
O=C(COc1ccc(Cl)cc1)NCC(c1ccco1)S(=O)(=O)c1ccccc1 (stereo not drawn)	none (no result: D1 antagonist, D3 antag)
CCOC(=O)c1sc2cc([N+](=O)[O-])cc(SCC(C)C)c2c1N	D1 ag 55
CCOc1ccc(NC(=O)CN(C)S(=O)(=O)c2cccc3cccnc23)cc1	none
COc1ccc(NC(=O)N2CCN(c3cccc(C(F)(F)F)c3)CC2)cc1OC	none
Cc1c(C(=O)Nc2ccc(F)cc2)oc2ccc(S(=O)(=O)N3CCCCCC3)cc12	none (no result: D3 antag)
COc1cc(C)c(S(=O)(=O)N2CCOCC2)cc1C(C)C	D3 antag -88.3
CCCOC(=O)CSc1ncnc2sc3c(c12)CCC(C)C3 (stereo not drawn)	none (no result: D3 antag)
O=C(Nc1ccc(C(=O)Oc2ccccc2)c(O)c1)c1ccco1	D1 antagonist -36.0
CC(=NNC(=S)Nc1ccc(C)cc1)c1ccccn1	D3 antag -50 (no result: D1 PAM, D1 ag, D1 antagonist)
CCC(=O)O	none (no result: D1 PAM, D1 ag, D1 antagonist, D3 antag)
COc1ccc(NC(=O)COCc2cc(-c3ccco3)on2)cc1Cl	none (no result: D3 antag)
COc1ccc(S(=O)(=O)N(CC(=O)NCCc2ccccc2)c2ccc(Cl)cc2)cc1	D1 ag 40 (no result: D3 antag)
CN(C)S(=O)(=O)N(CC(=O)NCCSCc1ccccc1)c1ccccc1	D1 antagonist -61!
Cc1[nH]c2ccccc2c1C(=O)C(=O)N(C)C1CCCCC1	D1 antagonist -53
COc1cccc(CSc2nc(-c3ccccc3F)nc3c2Cc2c(CO)cnc(C)c2O3)c1	none (no result: D3 antag)
COc1cc(/C=C(\C#N)c2nc3ccccc3o2)ccc1O	D1 ag 332, D3 antag inconclusive
O=C(NCc1ccc(F)cc1)c1cccc2c1C(=O)c1ccc(N3CCC(Cc4ccccc4)CC3)cc1S2(=O)=O	D3 ag 43 (no result: D1 PAM, D1 ag, D1 antagonist)
CC1CCN(C(=O)CSc2nc3ccccc3[nH]2)CC1	D3 antag -53
Cc1cccc(N2CCN(C(=O)c3ccncc3)CC2)c1C	D3 ag 46
Cc1ccc(C(=O)NCCN2C3=NC[C@H](Cc4ccc(O)cc4)N3C[C@H]2Cc2ccc(O)cc2)cc1Br	D3 antag inconclusive
Cc1cc(C)c(S(=O)(=O)NCc2ccc3c(c2)OCO3)c(C)c1	D1 antagonist -36
COc1cccc(CNC(=O)CSc2cc(C)[nH]c(=O)n2)c1	none (no result: D1 antagonist, D3 antag)
O=C(COC(=O)Cc1n[nH]c(=O)c2ccccc12)Nc1c(Br)cc([N+](=O)[O-])cc1Br	none (no result: D1 PAM, D1 ag, D1 antagonist)
CCSc1nnc(NC(=O)c2cccc(S(=O)(=O)N(C)c3ccc(C)cc3)c2)s1	D1 antagonist -54
Cc1[nH]c2ccccc2c1C(=O)CN1CCN(C/C=C/c2ccccc2)CC1	none
COc1ccc2[nH]c(=O)c(CN(c3ccccc3OC)S(=O)(=O)c3ccccc3)cc2c1	none
O=C1CC(c2ccccc2)CC(O)=C1C=Nc1ccccc1Cl (stereo not drawn)	D3 antag -81
O/N=C/c1ccc(OCc2ccccc2)c(Br)c1	D1 antagonist -33.5
Cc1ccc(-c2csc3ncnc(SCC(=O)Nc4nnc(C)s4)c23)cc1	none
Cc1ccc(C)c(S(=O)(=O)n2nc(C)c(S(=O)(=O)N3CCCCCC3)c2C)c1	none (no result: D3 antag)
CC[C@]12c3[nH]c4ccc(Cl)cc4c3CCN1C(=O)[C@@H](CC(=O)NCCCn1ccnc1)C[C@@H]2C(=O)N1CCN(C(=O)c2ccco2)CC1	D3 ag 49 (no result: D1 PAM, D1 ag, D1 antagonist)
Cc1ccccc1C(=O)Nc1ccc(C(=O)N/N=C/c2ccncc2)cc1	D3 antag inconclusive
Cc1ccc(NC(=O)C2(C)CCN2Cc2cccc3c2OCO3)cc1O (stereo not drawn)	none (no result: D1 PAM, D1 ag, D1 antagonist)
Cc1cc(C)n(-c2ccc(C(=O)OCC(=O)NC(c3ccccc3)c3ccccc3)cc2)n1	D1 ag 31.1
